These results are taken from PubChem BioAssay (Tox21).

SMILES strings stand for the structures. Inconclusive results are not listed. Where a call stands in place of a potency, no number is given. A number with no mark means an inactive call. The source made the active and inactive calls. The call rests on the fitted dose curve; in most records, active means well fitted inhibition curve with a large enough effect in the repeat runs; inconclusive means weak or mixed curves; inactive means no such curve, though single readings can be large or run the other way.
Potency means the concentration at half of the fitted maximal effect.

The nature of the experiment: qHTS assay to identify small molecule antagonists of the thyroid receptor (TR) signaling pathway (AID 743065). Further: nearly all actives have a fitted effect of over 55% in size. The conditions noted are these: GH3.TRE-Luc, T3-stimulated luciferase inhibition, 23.5 h; series mostly up to 70.3 µM. From the text:
U.S. Tox21 Program National Center for Advancing Translational Sciences [NCATS] NIH Chemical Genomics Center [NCGC] U.S. Environmental Protection Agency [EPA] National Institutes of Environmental Health Sciences [NIEHS] National Toxicology Program [NTP] U.S. Food and Drug Administration [FDA] Tox21 Assay Overview: Thyroid receptor (TR), a nuclear hormone receptor, plays an important role in development, proliferation, differentiation, metabolism, brain function, and cardiovascular system. […] To profile the Tox21 10K compound library in TR signaling, a cell-based GH3-TRE-Luc assay (GH3.TRE-Luc cell line, developed by the laboratory of Dr. Albertinka J. Murk, Wageningen University) was used to measure the inhibition of TR. GH3 (rat pituitary tumor) cells stably expressing a TR activity sensor consisting of two TR response elements and a luciferase reporter gene.
Tox21 Assay Protocol Summary: GH3.TRE-Luc cells were dispensed at 1500 cells/4 uL/well into 1536-well white solid bottom plates using a Multidrop Combi dispenser (Thermo Fisher Scientific Inc., Waltham, MA). After the assay plates were incubated at 37 C for 4 hours, 23 nL of library compound or DMSO controls was transferred to the assay plates by a pintool station (Kalypsys, San Diego, CA), followed by addition of 1 ul of T3 (1 nM, final concentration in the wells) to stimulate TR transactivation. The assay plates were incubated at 37 C for 23.5 h, and then 1 uL of CellTiter-Fluor reagent (Promega, Madision, WI) of measuring cytotoxicity was added to each well using a Bioraptr Flying Reagent Dispenser (FRD) workstation (Beckman Coulter, Indianapolis, IN, USA). The plates were incubated at 37 C and 5% CO2 for additional 30 min, and fluorescence intensity was measured by a ViewLux plate reader (PerkinElmer, Shelton, CT). For measuring luciferase reporter gene activity, 4 uL of ONE-Glo Luciferase Assay reagent (Promega) was added to each well using a Bioraptr FRD (Beckman Coulter), followed by 30 min incubation at room temperature. The luminescence intensity of plates was recorded by a ViewLux plate reader (PerkinElmer, Shelton, CT).
In general terms: Quantitative high-throughput screening tests each substance at several concentrations.
In the case of `CCN(CC)C1CCCCC1`, the Potency entry is “inactive”.

As to `N#CN`, the Potency entry is “inactive”.

In the case of `CNC(=O)NC(O)C(Cl)(Cl)Cl` (stereo not given), the Potency entry is “inactive”.

For `O=C(O)c1c(Cl)ccc2cc(Cl)cnc12`, the Potency entry is “inactive”.

In the case of `O=C1CCCCC1Cl` (stereo not given), the Potency result was “inactive”.

Turning to `O=C(Cl)CCl`, the Potency entry is “inactive”.

Take `O=[N+]([O-])CCO`: the Potency entry is “inactive”.

As to `BrCCc1ccccc1`, the Potency entry was “inactive”.

For `c1cncc([C@@H]2CCCCN2)c1`, the Potency entry was “inactive”.

Take `CN(C)C1CCCCC1`: the Potency entry was “inactive”.

As to `N[C@@H](Cc1ccc(Oc2cc(I)c(O)c(I)c2)c(I)c1)C(=O)O`, the Potency result is “inactive”.

In the case of `Oc1ccc2c3c1O[C@H]1[C@@H](O)C=C[C@H]4[C@@H](C2)NCC[C@@]341`, the Potency entry is “inactive”.

In the case of `O=CCCl`, the Potency entry is “inactive”.

As for `CC(C)NCC(O)c1ccc([N+](=O)[O-])cc1` (stereo not given), the Potency result is “inactive”.

For the compound `Cc1cccc2sc3nncn3c12`, the Potency result is “inactive”.

On to `O=P(O)(O)CN(CP(=O)(O)O)CP(=O)(O)O`, for which the Potency entry is “inactive”.

Consider `COc1ccc(C=O)cc1O`, for which the Potency result was “inactive”.

Consider `COc1cccc(C=O)c1`, for which the Potency entry was “inactive”.

`C#CC(C)(C)O`: the Potency result was “inactive”.

Regarding `Cc1ccc(S(=O)(=O)N[C@@H](CCCCN)C(=O)CCl)cc1`, the Potency was 13.3 µM (active).

With `NC1(c2ccccc2)CCCCC1`, the Potency was 48.1 µM (active).

For the compound `CCC(C)(C#N)N=NC(C)(C#N)CC` (stereo not given), the Potency result is “inactive”.

In the case of `COC(=O)c1ccccc1CS(=O)(=O)NC(=O)Nc1nc(OC)cc(OC)n1`, the Potency result is “inactive”.

`Clc1nc(Cl)nc(Nc2ccccc2Cl)n1`: the Potency result was “inactive”.

Turning to `O=[N+]([O-])c1cccc(CCl)c1`, the Potency entry is “inactive”.

Turning to `CON(C)C(=O)Nc1ccc(Br)cc1`, the Potency entry is “inactive”.

With `C=CC(=O)OCCN(C)C`, the Potency result was “inactive”.

With `NCCOS(=O)(=O)O`, the Potency entry is “inactive”.

For the compound `Clc1cc2c(cc1Cl)Oc1cc(Cl)c(Cl)cc1O2`, the activity, negative = inhibition was 0.19% [at 0.341 µM].

Turning to `CCOP(=S)(OCC)Oc1ccc(Cl)cc1Cl`, the Potency result is “inactive”.

As for `CC[C@@H](CO)NC(=O)[C@@H]1C=C2c3cccc4[nH]cc(c34)C[C@H]2N(C)C1`, the Potency entry is “inactive”.

As for `N=C(N)[Se]`, the Potency result was “inactive”.

Turning to `CCCOc1nn(C(=O)NS(=O)(=O)c2ccccc2C(=O)OC)c(=O)n1C`, the Potency entry was “inactive”.

Consider `CN1COCN(Cc2cnc(Cl)s2)/C1=N\[N+](=O)[O-]`, for which the Potency entry is “inactive”.

As to `CC(O)CCl` (stereo not given), the Potency entry is “inactive”.

Turning to `CC(=NC#N)N(C)Cc1ccc(Cl)nc1`, the Potency entry is “inactive”.

With `CC(C)(C)NC[C@H](O)c1ccc(O)cc1Cl`, the Potency entry was “inactive”.

On to `CCCC[N+](=O)[O-]`, for which the Potency result is “inactive”.

As for `CCC1(CC)C(=O)C=CNC1=O`, the Potency entry is “inactive”.

As to `Clc1ccc(C(Cl)(Cl)Cl)cn1`, the Potency entry was “inactive”.
